Test [1] is described as follows: CCTE_Shafer_MEA_dev_firing_rate_mean: CCTE's Neural Network Formation Assay for Mean Firing Rate, Shafer Lab (AID 2284031).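 For AC50: curve fitted for loss of firing so AC50 reflects decreased mean firing rate.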 A digest of the protocol:
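Spike frequency (spikes/recording length, averaged over active electrodes) was recorded on days 5, 7, 9 and 12 and collapsed to AUC; rat cortical cultures received compound continuously over 12 days of network development.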

Test [2] can be described thus: CCTE_Shafer_MEA_dev_per_burst_spike_percent: CCTE's Neural Network Formation Assay for Percent of Spikes in a Burst, Shafer Lab (AID 2284032).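 For AC50: fitted as a decrease in burst spike percentage below DMSO baseline.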 A digest of the protocol:
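Value is trapezoidal AUC over recordings on days 5, 7, 9 and 12 of the well-mean fraction of spikes falling in single-electrode bursts; rat cortical cultures exposed continuously from plating, treatment renewed DIV 5 and 9, fitted downward against DMSO.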

Test [3] can be described thus: CCTE_Shafer_MEA_dev_active_electrodes_number: CCTE's Neural Network Formation Assay for Number of Active Electrodes, Shafer Lab (AID 2284040; active = hit-call score of the fitted dose curve at least 0.9, where 1 is the maximum;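 note: potency for loss of active electrodes versus DMSO so lower counts are hits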). A digest of the protocol: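 Counts electrodes per well firing at least 5 spikes/min, recorded on days 5, 7, 9 and 12 in rat cortical cultures dosed continuously from plating (treatment refreshed DIV 5, 9). Value is the area under the curve over recordings, fitted downward relative to DMSO.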

Test [4] is described as follows: CCTE_Shafer_MEA_dev_burst_rate: CCTE's Neural Network Formation Assay for Burst Rate, Shafer Lab (AID 2284042).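 For AC50: potency for loss of burst rate below DMSO control.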 A digest of the protocol:
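Primary rat cortical neurons on PEI-coated 48-well MEA plates (laminin added with cells at plating) (16 electrodes/well), exposed from plating to day 12, dosing renewed at DIV 5 and 9. Burst rate averaged over active electrodes, recorded DIV 5, 7, 9, 12, summarized as AUC; loss versus DMSO.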

Test [5] is described as follows: CCTE_Shafer_MEA_dev_bursting_electrodes_number: CCTE's Neural Network Formation Assay for Number of Bursting Electrodes, Shafer Lab (AID 2284043; active = hit-call score of the fitted dose curve at least 0.9, where 1 is the maximum;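 note: potency is for loss of bursting electrodes relative to DMSO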). A digest of the protocol: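 Counted: electrodes with burst rate ≥1 per 2 min in each well. Cells: primary rat cortex, 1.5 x 10^5/well, on 16-electrode MEA wells. Exposure: DIV 0–12, compound renewed DIV 5 and 9. Recording days 5, 7, 9, 12; AUC vs DMSO baseline.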

A short description of test [6]: CCTE_Shafer_MEA_dev_per_burst_interspike_interval: CCTE's Neural Network Formation Assay for Burst Interspike Interval, Shafer Lab (AID 2284044).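 For AC50: potency for a decrease of within-burst interspike interval below DMSO level.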 A digest of the protocol:
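Rat cortical primary cultures, 16 electrodes/well; compound from plating, renewed with full media change DIV 5 and 9. Spikes via adaptive detector; per-burst ISI well-mean over active bursting electrodes; AUC of DIV 5/7/9/12 recordings; loss-direction fit vs DMSO.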

Test [7] is described as follows: CCTE_Shafer_MEA_dev_burst_duration_mean: CCTE's Neural Network Formation Assay for Mean Burst Duration, Shafer Lab (AID 2284045).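 For AC50: curve fitted for loss meaning shorter burst duration than DMSO.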 A digest of the protocol: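 Network-formation assay in primary rat cortical neurons; treatment spans twelve days of development. Mean burst duration per well is integrated by trapezoidal AUC and fitted in the loss-of-signal direction against DMSO baseline.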

Test [8] in a line: CCTE_Shafer_MEA_dev_interburst_interval_mean: CCTE's Neural Network Formation Assay for Mean Interburst Interval, Shafer Lab (AID 2284046).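 Note: well-mean interburst interval of bursting electrodes as AUC over four recording days; curve fitted for decrease in interburst interval relative to DMSO.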 A digest of the protocol:
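Recordings on days 5, 7, 9 and 12 give well-mean interburst interval across actively bursting electrodes, summarized as area under the curve. Cultures: rat cortical neurons, continuous exposure from day 0, compound renewed at feeds; decrease analyzed versus DMSO.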

Test [9] in a line: CCTE_Shafer_MEA_dev_inter_network_spike_interval_mean: CCTE's Neural Network Formation Assay for Mean Inter-network Spike Interval, Shafer Lab (AID 2284047).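 For AC50: potency for a decrease in mean inter-network spike interval below DMSO.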 A digest of the protocol: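 Primary rat cortical neurons on 16-electrode MEA wells, exposed from plating day 0 through DIV 12, compound renewed at DIV 5 and 9 media changes. Mean interval between network-spike peaks recorded DIV 5, 7, 9, 12; collapsed as trapezoidal AUC, fitted downward versus DMSO.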

Test [10] in a line: CCTE_Shafer_MEA_dev_network_spike_number: CCTE's Neural Network Formation Assay for Number of Network Spikes, Shafer Lab (AID 2284048).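 For AC50: fit as a loss of signal meaning fewer network spikes than DMSO.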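 Note: synchronized bursts across electrodes counted on days 5 7 9 12 and integrated as AUC.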 A digest of the protocol:
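Extracellular recordings from 16-electrode wells track network formation in rat cortical cultures under continuous treatment from plating. The endpoint is network spike number, expressed as AUC across DIV 5–12 relative to DMSO vehicle.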

The nature of test [11]: CCTE_Shafer_MEA_dev_network_spike_peak: CCTE's Neural Network Formation Assay for Mean Number of Electrodes in Network Spike, Shafer Lab (AID 2284049).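 Note: fitted for loss of signal meaning fewer electrodes in network spikes than DMSO.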 A digest of the protocol:
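Continuous 12-day exposure of rat cortical cultures, starting at plating, on MEA plates. Endpoint: electrodes participating in network-spike peaks, AUC across DIV 5–12, DMSO as negative control.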

A short description of test [12]: CCTE_Shafer_MEA_dev_spike_duration_mean: CCTE's Neural Network Formation Assay for Mean Spike Duration, Shafer Lab (AID 2284051).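 For AC50: potency for a decrease in mean network spike duration versus DMSO.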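 Note: mean network spike duration pooled as area under curve over DIV 5 to 12 recordings.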 A digest of the protocol: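 Primary rat cortical neurons on 16-electrode MEA wells (PEI-coated, laminin in plating drop), exposed from plating through DIV 12 with compound renewed at DIV 5 and 9. Mean network-spike duration recorded DIV 5, 7, 9, 12; trapezoidal AUC across days, DMSO baseline.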

The nature of test [13]: CCTE_Shafer_MEA_dev_network_spike_duration_std: CCTE's Neural Network Formation Assay for Standard Deviation of Network Spike Duration, Shafer Lab (AID 2284052).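 Note: area under curve of spike duration SD across recording days 5 to 12; hits are decreases in network spike duration SD versus DMSO vehicle.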 A digest of the protocol: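 Primary rat cortical neurons on PEI-coated 16-electrode MEA wells, exposed from plating day 0 through day 12 with compound renewed at DIV 5 and 9. Network spike duration SD recorded on days 5, 7, 9, 12, collapsed as trapezoidal AUC; loss-of-signal fit versus DMSO.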

A short description of test [14]: CCTE_Shafer_MEA_dev_per_network_spike_spike_number_mean: CCTE's Neural Network Formation Assay for Mean Number of Spikes in a Network Spike, Shafer Lab (AID 2284053). A digest of the protocol:
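Primary rat cortical neurons on 48-well, 16-electrode MEA plates were exposed from plating to DIV 12, with dosing renewed on DIV 5 and 9. Spikes per network spike (0.05 s peak window) were recorded on DIV 5, 7, 9 and 12 and collapsed as trapezoidal AUC versus DMSO.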

The nature of test [15]: CCTE_Shafer_MEA_dev_per_network_spike_spike_percent: CCTE's Neural Network Formation Assay for Percent of Spikes in a Network Spike, Shafer Lab (AID 2284054). A digest of the protocol:
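Developing networks of rat cortical neurons are dosed at day 0 and recorded extracellularly four times up to day 12. The endpoint is the area under the curve of percent spikes in network spikes, fitted in the negative direction relative to DMSO.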

The nature of test [16]: CCTE_Shafer_MEA_dev_LDH: CCTE's Lactate Dehydrogenase Assay for Cytotoxicity in the Neural Network Formation Assay, Shafer Lab (AID 2284068; active = hit-call score of the fitted dose curve at least 0.9, where 1 is the maximum;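 note: exposure for twelve days from plating with re-dosing on DIV 5 and 9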). A digest of the protocol:
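Primary rat cortical neurons were plated on PEI/laminin MEA plates and exposed from day 0 for twelve days, with compound renewed at DIV 5 and 9. Cytotoxicity was determined by spectrophotometric LDH assay relative to DMSO.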

A short description of test [17]: CCTE_Shafer_MEA_dev_mutual_information_norm: CCTE's Neural Network Formation Assay for Mutual Information Normalization, Shafer Lab (AID 2284091).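 For AC50: mutual information between electrodes summarised as area under curve across four recording days; potency is for a decrease in mutual information relative to DMSO.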 A digest of the protocol: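 Exposure of primary rat cortical neurons began at plating and ran to DIV 12, with full media and treatment renewal after DIV 5 and 9 recordings. Mutual information AUC (DIV 5–12) was analysed for loss versus DMSO.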

Test [18] in a line: CCTE_Shafer_MEA_dev_correlation_coefficient_mean: CCTE's Neural Network Formation Assay for Mean Correlation Coefficient, Shafer Lab (AID 2284093).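 For AC50: well mean pairwise spike train correlation integrated as AUC over recording days 5 to 12; potency fitted for loss of correlation relative to DMSO vehicle wells.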 A digest of the protocol: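 Spontaneous activity recorded on days 5, 7, 9 and 12 post-plating; pairwise spike correlations are averaged across active electrodes and collapsed to an area-under-curve. Rat cortical cultures are dosed from plating through 12 days, with compound renewed at media changes.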

Test [19] can be described thus: CCTE_Harrill_HTTr_Viability_MCF7: CCTE's 6-hour Cell Viability Assessment for the High-Throughput Transcriptomics (HTTr) Platform, in MCF-7 cells cultured in DMEM + 10% fetal bovine serum, Harrill Lab (AID 2284010). A digest of the protocol: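 Propidium iodide exclusion, imaged by high-content analysis, gauged viability after a six-hour exposure across eight concentrations. Cells were MCF-7 grown in DMEM with 10% fetal bovine serum; fits run in both directions against DMSO.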

Results filed as inconclusive are left out. Activity calls are given as the source filed them. Rule for the calls, unless noted: active = hit-call score of the fitted dose curve at least 0.9, where 1 is the maximum; inactive = score below 0.9.

As for `CC1(C)C(C=C(Cl)c2ccc(Cl)cc2)C1C(=O)OC(C#N)c1ccc(F)c(Oc2ccccc2)c1` (stereo not drawn), the AC50 in test [1] is 4.24 µM (active); in test [2], 13 µM (active); in [3], 12.8 µM (active); in test [4] it was 9.91 µM (active); in [5], 12.9 µM (active); in test [6], 7.6 µM (active). The AC50 in [8] is 13.6 µM (active); in test [9] it was 4.11 µM (active); in test [10], 14.4 µM (active); in [11], 13.1 µM (active); in test [12] it was 5.21 µM (active); in test [13] it was 6.89 µM (active). Further, the AC50 in [14] is 6.7 µM (active); in test [15], 23.3 µM (active); in test [16], 14.3 µM (active); in [17], 5.42 µM (active); in [18], 12.8 µM (active). Also, the outcome in test [7] was inactive.

In the case of `CCOP(=O)(OCC)SCSC(C)(C)C`, the outcome in test [1], in [2], in [4], in test [6], in test [7] and in [8] was inactive. Besides, the compound was called inactive in test [9], in [10], in test [12], in test [13], in [14] and in test [15]. Besides, the result in test [17] and in test [18] was inactive. Moreover, the AC50 in test [3] is 16.2 µM (active); in test [5], 9.83 µM (active); in test [11], 49.5 µM (active); in [16], 49.5 µM (active).

For the compound `CC1(C)C(C=C(Cl)Cl)C1C(=O)O[C@H](C#N)c1cccc(Oc2ccccc2)c1` (stereo partly drawn), the AC50 in test [1] was 0.711 µM (active); in [2], 4.59 µM (active); in [3], 4.44 µM (active); in test [4], 1.95 µM (active); in test [5], 3.6 µM (active); in [6], 2.89 µM (active). Also, the AC50 in [7] was 0.65 µM (active); in test [8], 8.7 µM (active); in test [9], 1.03 µM (active); in [10], 7.66 µM (active); in test [11] it was 2.75 µM (active); in [12], 2.95 µM (active). For the same compound, the AC50 was 3.1 µM (active) in test [13]; 2.74 µM (active) in [14]; 7.68 µM (active) in test [15]; 5.77 µM (active) in test [16]; 2.9 µM (active) in [17]; 4.48 µM (active) in test [18].

For `CC(C)(C)OOC(C)(C)C#CC(C)(C)OOC(C)(C)C`, in [19], the outcome was inactive.

As to `[O-][Cl+3]([O-])([O-])O`, the outcome in test [19] was inactive.

As to `CC1(C)[C@H](C=C(Cl)Cl)[C@H]1C(=O)OCc1c(F)c(F)cc(F)c1F`, the AC50 in test [1] was 23.4 µM (active); in [2], 23.1 µM (active); in test [3], 23 µM (active); in test [4], 23.7 µM (active); in test [5] it was 23.3 µM (active); in test [6], 13.7 µM (active). For the same compound, the AC50 is 9.92 µM (active) in [7]; 13.9 µM (active) in [8]; 23.3 µM (active) in [10]; 16.7 µM (active) in test [11]; 22.8 µM (active) in test [12]; 13.1 µM (active) in test [14]. The AC50 in test [15] was 12.8 µM (active); in test [17], 13.4 µM (active); in test [18], 10.7 µM (active). In addition, the outcome in test [9] and in test [13] was inactive.

Broadly, the AC50 is the concentration giving half of the maximal activity seen.
